Screening data: PubChem, several laboratories
Shown are actives, neighbours in structure and some others; about 4.2% of the full set was active somewhere.
NLRP3 yeast inh = inhibitors of NALP3 inflammasome in yeast. inhibition, % at 10 µM. AID 2825. 0.39% of 330,000 active. Yeast reconstituted NLRP3/ASC/caspase-1, beta-gal luminescence, 24 h;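 active = inhibition of 50% or more; inactive = inhibition below 50%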;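 note: plate controls were induced DMSO wells for no effect and uninduced yeast grown without galactose for full effect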
NALP1 inh = inhibitors of NALP1 inflammasome in yeast. S. cerevisiae NALP1/ASC/caspase-1 growth, X-gal OD620, 72 h. inhibition, % at 10 µM. 0.61% of 280,000 active; in the data active = inhibition mostly above about 24%, no sharp cut-off; inactive = mostly below about 32%
V-ATPase pHluor = regulators of yeast V-ATPase proton transport; response, % at 10 µM; S. cerevisiae, pHLuorin cytosolic pH fluorescence; 0.37% of 350,000 active; in the data active = response mostly above about 7.3%, no sharp cut-off; inactive = mostly below about 5.4%; note: actives read high
tim23-1 inh = growth inhibitors of tim23-1 mutant yeast | S. cerevisiae tim23-1 growth, BacTiter-Glo luminescence, 24 h | 1.3% of 330,000 active | inhibition, % at 20 µM;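 active = growth inhibition of the mutant yeast at or above 50%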;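 note: temperature-sensitive mutant grown at 25 °C; plate controls were DMSO-treated mutant yeast for no effect and medium wells lacking yeast for full effect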
TIM10 inh = inhibits growth of TIM10 yeast strain; S. cerevisiae TIM10 strain growth, BacTiter-Glo luminescence, 24 h; inhibition, % at 10 µM; 1.4% of 330,000 active; AID 463195;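 active = inhibition of 40% or more at the single tested concentration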;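 note: wild-type TIM10 isogenic control strain grown at permissive 25 °C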
tim10-1 inh = tim10-1 yeast growth inhibition | S. cerevisiae tim10-1 ts strain growth, BacTiter-Glo, 24 h | inhibition, % at 20 µM | 2.2% of 330,000 active;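 active = inhibition of at least 40%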;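 note: mutant grown at 25 °C; 0% = DMSO wells with yeast and 100% = wells holding no yeast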
tim10-1 confirm = confirmation of tim10-1 mutant yeast growth inhibitors; 56% of 7,400 active; S. cerevisiae tim10-1 ts strain growth, BacTiter-Glo, 24 h; AID 463213; shares compounds with tim10-1 inh; inhibition, % at 20 µM;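 active = inhibition of yeast growth at or above a set limit in either of two repeat tests at 20 µM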;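 note: tim10-1 mutant grown at permissive 25 °C to find synthetic lethal compounds; 0% = DMSO yeast wells and 100% = medium wells without yeast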
An asterisk follows results filed as active; · = not tested or not shown.

SMILES	NLRP3 yeast inh	NALP1 inh	V-ATPase pHluor	tim23-1 inh	TIM10 inh	tim10-1 inh	tim10-1 confirm
c1ccc(C(NCCNC(c2ccccc2)c2ccccc2)c2ccccc2)cc1	13	15	1	21	19	43*	19
CN1CCN(c2ccc(CNS(=O)(=O)c3ccc(F)cc3Cl)cc2)CC1	6	20	1	-5	9	-4	·
COC(=O)c1cccc(NC(=O)c2cc3sccc3n2C)c1	7	12	1	34	31	44*	31
C=C(C)COc1ccc(-c2[nH]ncc2-c2ccc(OC)c(OC)c2)c(O)c1	-2	32	·	36	33	46*	34*
FC(F)(F)c1nc(N2CCCC2)ncc1-c1nnnn1-c1ccc(Cl)cc1	11	9	-2	23	18	40*	11
CCCc1n(CC)c2ccccc2[n+]1CC(O)COC1CCCCC1 (configuration not stated)	22	-4	-3	3	-8	5	·
O=[N+]([O-])c1ccc(Sc2nccn2Cc2ccccc2)c([N+](=O)[O-])c1	25	24	-80	39	35	51*	26
Cc1ccccc1C(=O)NC(=S)Nc1ccccc1N1CCCC1	5	10	-1	47	37	51*	37*
O=C(Cc1ccc(-c2ccccc2)cc1)OCC(=O)N1CCCC1=O	25	8	-1	44	10	13	·
O=C(O)c1ccc(COc2ccccc2C=C2C(=O)c3ccccc3C2=O)cc1	-7	16	0	28	27	40	9
COc1cccc(OC)c1C(=O)Nc1ccccc1C(=O)N1CCCC1	22	6	0	5	-7	-26	·
CC(=O)NS(=O)(=O)c1ccc(NC(=O)C(C)NS(=O)(=O)/C=C/c2ccccc2)cc1 (configuration not stated)	2	·	3	-11	-3	-6	·
O=C(Nc1ccc(NC(=O)c2cccs2)cc1)c1cccs1	2	6	-4	-3	-7	-45	·
Cc1ccc(NC(=S)NNC(=O)c2ccccc2OC(F)F)cc1	12	-38	-3	17	29	40*	39*
S=c1[nH]nc(COc2ccccc2)n1/N=C/c1ccncc1	6	-24	5	11	9	2	·
COc1ccccc1-c1nnc(Sc2nc([N+](=O)[O-])nn2C)o1	-15	-12	2	44	35	48*	42*
CCc1ccc(CN(C)C(=O)c2cc(COc3cccc4cnccc34)on2)cc1	-2	16	-3	40	17	44*	2
O=C(NCc1ccco1)C1CCCN(S(=O)(=O)c2cccc3nsnc23)C1 (configuration not stated)	3	12	3	11	7	8	·
NNc1nc(Nc2ccccc2)nc(Nc2ccccc2)n1	33	-7	1	43	25	51*	42*
Cc1nnc(Sc2cc(NCCCO)c([N+](=O)[O-])c3nonc23)s1	·	2	-6	·	·	·	·
COc1cccc(-c2csc(N3CCN(C(=S)Nc4ccccc4OC)CC3)n2)c1	5	9	-1	22	14	34	·
CCOC(=O)Nc1ccc(C(=O)NCC2CCCO2)cc1 (configuration not stated)	-10	15	4	27	9	43*	9
COc1cccc(CC2(CO)CCCN(Cc3cc(F)ccc3-n3cccn3)C2)c1 (configuration not stated)	9	-4	-3	16	-7	32	·
CC(=C/c1ccc(C(C)C)cc1)/C=N/NC(=O)CSc1ccccn1	8	9	-2	-1	29	47*	20
Cc1onc(-c2ccccc2Cl)c1C(=O)N1CCN(c2nc3ccccc3s2)CC1	6	34*	-1	32	33	49*	29
SMILES	NLRP3 yeast inh	NALP1 inh	V-ATPase pHluor	tim23-1 inh	TIM10 inh	tim10-1 inh	tim10-1 confirm
N#CCC(=O)c1ccccc1Oc1ccc(Cl)cc1	10	-11	1	47	22	50*	29*
CCN(CC)c1ccc(/C=N/NC(=O)c2nnn(-c3nonc3N)c2-c2ccc(C)cc2)cc1	6	-2	-9	15	2	9	·
CCOC(=O)CCc1c(C)n(CC)c2cc(-c3ccccc3OC)nn2c1=O	-11	3	1	21	32	42*	25
COc1ccc(OC)c2c1sc(=NC(=O)C(C)(C)C)n2C	-2	0	-2	19	15	31	·
CC(C)CC1NC(=O)c2cc3ccccc3cc2-n2c1nc1ccc(Cl)cc1c2=O (configuration not stated)	·	·	-1	·	·	·	·
COc1cc2c(cc1OC)CN(CCC(=O)c1ccc(Br)cc1)CC2	3	1	1	21	4	50*	33*
Cc1ccc(-n2c(-c3ccccc3)c[n+]3c2CCC3)cc1	18	6	-2	4	-1	-9	·
O=C1NC(=O)C2(CCCCC2C2CCCCC2)N1 (configuration not stated)	·	·	-1	·	·	·	·
CCOC(=O)/C=C/C(=O)Nc1nccs1	18	46*	-4	34	32	43*	40*
COCCCNS(=O)(=O)c1ccc(Oc2ncc(C(F)(F)F)cc2Cl)cc1	20	41	-1	25	3	24	·
Cc1nc2ccccc2n1Cc1ccccc1	9	19	-2	2	7	5	·
Cc1cccc(-c2cc(C(=O)Nc3cccnc3)c3ccccc3n2)c1	10	-3	1	43	24	40*	19
COc1ccc(-c2nnc(SCc3cc(C)ccc3C)n2N)cc1	5	2	-4	45	39	42*	39*
CCCCCN(C(=O)CCC(=O)OCC(=O)N1CCCC(C)C1)c1c(N)n(CCCC)c(=O)[nH]c1=O (configuration not stated)	5	18	-4	6	-2	-10	·
Cc1cc(Cl)ccc1OCCCC(=O)N1CCCCC1	14	-24	-2	34	20	24	·
CCCCCCCC(=O)N/N=C/c1ccc(Br)cc1	9	11	3	22	32	54*	6
CC(C)CC(=O)Nc1cccc(-c2csc(-c3ccccc3)n2)c1	28	24	3	38	26	32	·
CN1CCN(S(=O)(=O)c2cccc(C(=O)Oc3cccc(Br)c3)c2)CC1	9	·	-8	49	23	41*	21
Cc1ccc(NC(=O)c2sc(N)nc2-c2ccccc2)cc1C	5	17	0	41	15	49*	37*
Cc1cc(C)c2c(N)c(C(=O)C(C)(C)C)sc2n1	-9	3	3	-3	8	24	·
